ELG1 DNA repair = qHTS screen for small molecules that inhibit ELG1-dependent DNA repair in human embryonic kidney (HEK293T) cells expressing luciferase-tagged ELG1; 330,000 compounds, 2.3% hits; HEK293T ELG1-luciferase reporter, luminescence, 16 h; DNA damage induced by 5-fluorouridine; Potency, µM (highest dose often 46.1 µM), without a hit: at the highest dose activity change, negative = inhibition, hits mostly inhibitors; note: % is set by controls: 0 for no effect and ±100 for the full control effect; nearly all actives have a fitted effect of over 55% in size
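Quantitative HTS, concentration-response format. 2,000 cells/well co-treated with 5-fluorouridine and compound, 16 hr in 5% CO2 at 37 °C; ONE-Glo luminescence read after 30 min.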
SW480 rereplic = A quantitative high throughput screen for small molecules that induce DNA re-replication in SW480 colon adenocarcinoma cells. SW480 DNA re-replication, Hoechst DNA content imaging, 48 h. 340,000 compounds, 1.8% hits. Potency, µM (top dose mostly 46.1 µM), without a hit: at the highest dose re-replication activation, actives largely listed as activators; note: % of control where 0% means no effect; nearly all actives have a fitted effect of over 55% in size
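Quantitative HTS format with DMSO vehicle controls; 48 hr drug incubation at 37 C, then 40 min Hoechst staining and scanning imager measurement at 405 nm excitation.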
RORg inh = qHTS for inhibitors of ROR gamma transcriptional activity | Potency, µM (doses to about 53.6 µM), for the others: at the top dose activity change, negative = inhibition, most hits filed as inhibitors | Nuclear receptor ROR-gamma (Mus musculus), P51450 | 310,000 compounds, 5.4% hits | Drosophila S2 Gal4-RORgamma UAS-luciferase reporter, 20 h; note: % is set by controls: 0 for no effect and ±100 for the full control effect; nearly all actives have a fitted effect of over 60% in size
Target sequence (P51450 whole entry, looked up, the tested form may be a part): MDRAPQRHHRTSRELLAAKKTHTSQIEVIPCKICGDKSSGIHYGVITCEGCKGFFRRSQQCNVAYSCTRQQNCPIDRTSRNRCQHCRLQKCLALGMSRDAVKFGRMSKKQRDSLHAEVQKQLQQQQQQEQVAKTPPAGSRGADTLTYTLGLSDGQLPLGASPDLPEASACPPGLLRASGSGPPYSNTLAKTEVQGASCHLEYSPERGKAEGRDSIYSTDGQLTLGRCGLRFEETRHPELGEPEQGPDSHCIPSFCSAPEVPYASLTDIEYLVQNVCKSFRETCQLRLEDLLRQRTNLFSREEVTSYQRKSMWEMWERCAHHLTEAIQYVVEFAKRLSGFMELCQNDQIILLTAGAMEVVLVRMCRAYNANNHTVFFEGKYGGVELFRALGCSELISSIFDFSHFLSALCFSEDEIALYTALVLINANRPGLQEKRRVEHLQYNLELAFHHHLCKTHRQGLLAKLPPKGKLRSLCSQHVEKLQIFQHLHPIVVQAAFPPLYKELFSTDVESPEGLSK
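Compounds are pin-transferred onto Drosophila Schneider cells expressing a copper-inducible Gal4–ROR gamma transactivation domain fusion. After 1 hr, copper sulfate is added to 700 uM final; luciferase is read 20 hr later.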
Gal4-VP16 FLuc = VP16 counterscreen qHTS for inhibitors of ROR gamma transcriptional activity; Drosophila S2 Gal4-VP16 UAS-luciferase, luminescence, 20 h; Potency, µM (series often up to 53.6 µM), inactives show top-dose activity, negative = inhibition, hits mostly inhibitors; 310,000 compounds, 3.5% hits; AID 2546, 2010;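 note: Gal4-VP16 expression switched on by copper sulfate through the metallothionein promoter; % is set by controls: 0 for no effect and ±100 for the full control effect; nearly all actives have a fitted effect of over 50% in size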
MCF10A rerep = A quantitative high throughput screen for small molecules that induce DNA re-replication in MCF 10a normal breast cells; MCF 10A DNA re-replication, Hoechst nuclear intensity, 48 h; Potency, µM (top dose mostly 46.1 µM), inactives show top-dose activity, positive = re-replication, usual class: activators; 350,000 compounds, 2.9% hits; AID 624296, 2012; note: % of control where 0% means no effect; nearly all actives have a fitted effect of over 50% in size
The depositor's hits bear a star; ? = inconclusive; nt = not tested or not shown; ! = not active in a repeat; [ ] = another dose, or the depositor's remark. Shown are actives, neighbours in structure and some others; about 10% of the full set was active somewhere. Calls come from the whole dose curve; as a rule, active = well fitted curve in the direction sought with a large enough effect; inconclusive = small, poorly fitted or top-dose-only effect, or another doubt; inactive = no such curve, though single readings can be large; an effect the other way counts as inactive or inconclusive. Potency is the fitted concentration of half-maximal effect.

SMILES	ELG1 DNA repair	SW480 rereplic	RORg inh	Gal4-VP16 FLuc	MCF10A rerep
CC1(C)NC(=O)N(CCCCOc2ccccc2[N+](=O)[O-])C1=O	1%	nt	5%	4%	nt
C/C(=N\NC(=O)C1CC1)c1ccccc1O	?	1%	1µM*	6.3µM*	6%
COc1cccc(NC(=O)Nc2ccc3c(c2)nc(C)n3C)c1	?	0%	8.9µM*	11µM*	1%
COCc1cc(=O)[nH]c(N2CCN(Cc3ccc4c(c3)OCO4)CC2)n1	-7%	-18%	-2%	2%	-3%
COc1ccc(/C=N/NC(=O)c2c(Br)cnn2C)c2ccccc12	13%	0%	20µM*	2.8µM*	?
CCCc1cc(-c2n[nH]c(=S)n2CC(C)C)cs1	-1%	-3%	3.5µM*	11µM*	24%
O=C(O)c1ccccc1N(Cc1ccccc1)C(=O)CO/N=C/c1ccccc1	-1%	?	2%[10 µM]	-5%	-3%
S=C(NCc1ccccc1)NN1CCOCC1	6%	-18%	?	3%[10 µM]	5%
COc1ccc(N(C)S(=O)(=O)c2cccc(C(=O)Nc3nc(C)c(C(C)=O)s3)c2)cc1	10µM*	-16%	nt	nt	0%
COc1ccc(-c2ccc(/C=C(\NC(=O)c3ccccc3)C(=O)N3CCOCC3)o2)cc1	?	1%	7%	-11%	?
Cc1ccc(C(=O)NC(=S)Nc2cccc(NC(=O)c3ccccc3Cl)c2)cc1[N+](=O)[O-]	18µM*	-8%	5.6µM*	4µM*	-5%
CCOC(=O)[C@@H]1[C@H]2COc3ccccc3[C@@H]2N2C(=O)N(c3cccc(F)c3)C(=O)[C@@]12C	?	0%	nt	nt	9%
O=C(N/N=C/c1cc([N+](=O)[O-])ccc1O)c1c[nH]c2ccccc12	8.2µM*	8%	5µM*	?	12%
S=C1SCN(CC2CC2)CN1CC1CC1	-7%	5.8µM*	7.9µM*	7.1µM*	-1%
COc1ccc(S(=O)(=O)Nc2ccc3c(c2)C(=O)N([C@H](C)CO)C[C@H](C)[C@@H](CN(C)S(=O)(=O)c2ccc(OC)cc2)O3)cc1	nt	13%[9.22 µM]	nt	nt	3%
CCOC(=O)c1cc2c(=O)n3ccccc3nc2n(Cc2ccccc2Cl)c1=N	-3%	nt	-20%	-6%	nt
COc1ccc(-n2nc3c(N4CCC(C(=O)NCc5ccccc5C)CC4)nnc(C)c3c2C)cc1	24%	?	-6%	1%	?
CCOC(=O)c1ccc(N2C(=O)c3n[nH]c(C)c3C2c2ccco2)cc1 (stereo unspecified)	?	-3%	30%	-9%	5%
O=C(O)Cc1ccc(NC(=O)Nc2ccc3c(c2)OCO3)cc1	?	-14%	-35%	-16%	-5%
Cc1ccc(/C=N/Nc2ccccn2)s1	?	-8%	?	11µM*	4%
Cc1cc(C(=O)COC(=O)c2ccc(O)cc2)c(C)n1CC1CCCO1 (stereo unspecified)	?	0%	7.1µM*	-21%	2%
O=C1N=C(N2CCOCC2)S/C1=C/c1ccc(-c2ccc(F)cc2)o1	?	?	-1%	-3%	?
Cc1ccc(-c2nc(C#N)c(NCc3cccc4c3OCO4)o2)cc1	?	?	39%	-11%	16µM*
Cn1nc(C(F)(F)F)c2cc(NC(=O)OCc3ccc(C(C)(C)C)cc3)sc21	?	15%	25%	9%	15µM*
Cc1ccc(NCc2nc3ccccc3n2C)cc1	?	3%	?	?	-12%
SMILES	ELG1 DNA repair	SW480 rereplic	RORg inh	Gal4-VP16 FLuc	MCF10A rerep
C(=N\Nc1nc(Nc2ccccc2)nc(Nc2ccccc2)n1)/c1ccncc1	8%	-8%	-34%	-22%	-9%
COc1cccc(OC)c1C(=O)NC(=S)Nc1ccc2oc(-c3ccncc3)nc2c1	0%	5%	-24%	-10%	28%
COc1ccc(N(C)S(=O)(=O)c2cccc(C(=O)Nc3cccc(C(=O)NC4CC4)c3)c2)cc1	21µM*	-2%	nt	nt	?
CC1C(Br)C(=O)NC(=O)N1Cc1ccccc1 (stereo unspecified)	-2%	1%	17%	19%	-4%
O=C(Nc1cccc(O)c1)c1noc2c1CCc1ccccc1-2	?	3%	0.35µM*	1.4µM*	-1%
C=CCn1c(SCc2ccccc2C#N)nnc1-c1cc(Br)ccc1O	?	11%	18µM*	25µM*	?
CCOc1ccc(N(C)S(=O)(=O)c2ccc3[nH]cc(C(=O)NCC4CCCO4)c(=O)c3c2)cc1 (stereo unspecified)	23µM*	-2%	9%	3%	7%
CCn1cc(C2N3CC4(C)CN2CC(C)(C3)C4=O)c2ccccc21 (stereo unspecified)	-6%	3%	2%	8%	0%
Cc1ccc(-c2cn3cccc(C)c3n2)cc1	?	-4%	11µM*	-44%	1%
Clc1ccc(C2=NNC(=NCC3CCCO3)SC2)cc1 (stereo unspecified)	?	6%	?	?	15%
COc1ccccc1NC(=O)COc1ccc(C(=O)NCc2ccccc2)cc1OC	26µM*	3%	nt	nt	25%
O=[N+]([O-])c1cccc(COc2ncnc3cc([N+](=O)[O-])ccc23)c1	10µM*	8%	42%	1%	9%
COc1ccc(-n2c(C)cc(C(=O)CN3C(=O)c4ccccc4C3=O)c2C)cc1	?	2%	?	-11%	1%
CCCCC(=O)Nc1ccc(C(=O)Nc2nnc(COC)s2)cc1	2%	-7%	27%	2%	-6%
S=C1NCCc2ccccc2C1c1ccccc1 (stereo unspecified)	?	-7%	0.22µM*	0.16µM*	-4%
CCn1c(C)cc(/C=C2\NC(=O)N(Cc3ccc(Cl)cc3)C2=O)c1C	6%	14µM*	19%	2%	?
CCCCC/C=C\C/C=C\CCCCCCCC(=O)NCC(=O)O	nt	nt	-16%	-5%	nt
Cc1ccc(NC(=O)C2CCC(CNC(=O)[C@@H]3Cc4ccccc4CN3)CC2)cc1 (stereo partly specified)	9%	2%	-37%	-14%	3%
O=C(COc1ccc(S(=O)(=O)NC2CCCCC2)cc1)NCC1CCCO1 (stereo unspecified)	2%	-2%	9%	17%	5%
CC(NCC(=O)Nc1ccccc1C(=O)NC1CC1)c1ccc(F)cc1F (stereo unspecified)	-10%	-1%	nt	nt	-5%
S=c1[nH]cnc2scc(-c3ccc(Br)cc3)c12	?	12µM*	0.5µM*	0.63µM*	?
CN(C)Cc1ccccc1-c1nccc(NCc2cccs2)n1	nt	nt	3%	-4%	nt
O=C(N/N=C/c1cc(Br)ccc1O)c1ccccc1Cl	?	?	0.56µM*	2.5µM*	?
CCOC(=O)c1c(C)oc2c1c(C=NCc1ccccn1)c(O)c1ccccc12	18µM*	?	6.3µM*	?	12µM*
